Source: PubChem BioAssay (NCATS)
Calls of active or inactive are those of the source. Calls follow the shape of the dose curve; as a rule, active = well fitted activation curve with a large enough effect; inconclusive = small, poorly fitted or top-dose-only effect; inactive = no such curve, though single readings can be large or run the other way.

Target: Cytochrome P450 3A4 (Homo sapiens) (UniProt P08684)
Assay: qHTS Assay for Activators of Cytochrome P450 3A4 (AID 885); also: nearly all actives have a fitted effect of over 65% in size
Conditions: recombinant CYP3A4, Luciferin-PPXE luminescence, 60 min; series mostly up to 57.1 µM
Outline: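 Activators are scored by enhanced luminescence from CYP3A4 conversion of luciferin-PPXE (25uM, equal to KM) to luciferin, after 60 min at RT with an NADPH-regenerating system.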

Cytochrome P450 3A4 (Homo sapiens), sequence (P08684 whole entry, looked up): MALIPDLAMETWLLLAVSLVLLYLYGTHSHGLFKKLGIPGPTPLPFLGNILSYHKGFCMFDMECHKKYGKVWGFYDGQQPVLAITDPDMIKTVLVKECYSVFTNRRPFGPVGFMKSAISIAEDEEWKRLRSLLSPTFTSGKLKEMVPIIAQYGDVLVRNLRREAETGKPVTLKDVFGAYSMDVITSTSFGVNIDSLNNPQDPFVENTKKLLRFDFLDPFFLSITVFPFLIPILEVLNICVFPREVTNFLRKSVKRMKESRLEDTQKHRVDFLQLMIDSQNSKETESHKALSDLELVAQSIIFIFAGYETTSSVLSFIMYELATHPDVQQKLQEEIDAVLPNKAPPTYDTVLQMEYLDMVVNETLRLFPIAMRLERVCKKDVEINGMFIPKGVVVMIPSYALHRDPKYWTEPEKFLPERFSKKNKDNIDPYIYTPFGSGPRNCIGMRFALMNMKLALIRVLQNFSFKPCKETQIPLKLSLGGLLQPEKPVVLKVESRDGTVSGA

Potency, inactive:
Cc1c(O)c(O)cc2c1oc1c3ccccc3oc(=O)c21
Clc1ccc(C2[C@H]3CN(CC4CCCCC4)[C@H](c4ccccc4)C34CC2(c2ccccc2)C4)cn1 (stereo not given in full)
FC(F)(F)c1ccc(CN2C[C@@H]3C(c4ccc(C(F)(F)F)cc4)C4(c5ccccc5)CC3(C4)[C@H]2c2ccccc2)cc1 (stereo not given in full)
N#Cc1ccc(C23CC4(C2)[C@H](CN(CC2CCCCC2)[C@@H]4c2ccccc2)C3c2ccc(C(F)(F)F)cc2)cc1 (stereo not given in full)
CC1(C)CC(=O)c2c(oc3cc(O)c(O)cc23)C1
CCC1=C2CC[C@H]3C(=O)N(c4ccccc4)C(=O)[C@H]3[C@H]2[C@@]2(C)C(=O)N(CC(=O)OC)C(=O)N2C1=O
N#CCC(=O)NC(=O)NCC1CC1
CCC1=C2CC[C@H]3C(=O)N(CC(=O)OC)C(=O)[C@H]3[C@H]2[C@@]2(C)C(=NCC(=O)OC)OC(=O)N2C1=O
COC(=O)[C@@H]1C[C@@H]2CC[C@@H](O)C[C@@H]2N1Cc1ccc(N2CCN(C)CC2)cc1
Nc1cc(=O)[nH]c(=O)n1Cc1ccccc1
CN1C[C@@H]2C(c3ccccc3)C3(c4ccccc4)CC2(C3)[C@H]1c1ccccc1 (stereo not given in full)
COC(=O)[C@@H]1C[C@@]2(O)[C@H](O)[C@H](O)[C@H](O)C[C@H]2N1Cc1ccc(C(F)(F)F)cc1
CCC1=C2CC[C@H]3C(=O)NC(=O)[C@H]3[C@H]2[C@@]2(C)C(=NCC3CC3)OC(=O)N2C1=O
O=C(O)c1sccc1S(=O)(=O)Nc1ccc(Cl)cc1
COC(=O)c1ccc(C23CC4(C2)[C@H](CN(C)[C@@H]4c2ccccc2)C3c2ccccc2)cc1 (stereo not given in full)
CCC1=C(OC(=O)N(CC)CC)N2C(=O)OC(=NCCOC)[C@]2(C)[C@H]2C1=CC[C@H]1C(=O)N(C)C(=O)[C@H]12
Nc1cc(=O)[nH]c(=O)n1CC1CC1

Activity change, positive = activation, inactive:
CO[C@@H]1COC(=O)C/C=C\[C@@H](C)[C@@H]2C=C[C@H](O)[C@@H](COC(=O)CCC[C@H]1C)O2 -44.8% [at 11.4 µM]
O=C1[C@H]2[C@H]3[C@H](O)[C@H](O)C/C(=N/OC[C@@H](O)COCc4ccco4)[C@@H]3CC[C@@H]2C(=O)N1c1cccc(Oc2ccccc2)c1 -40.2% [at 11.4 µM]
CC(C)=CCC/C(C)=C/CO/N=C1/C[C@@H](O)[C@@H](O)[C@@H]2[C@@H]3C(=O)N(Cc4ccccc4)C(=O)[C@H]3CC[C@H]12 -49.8% [at 11.4 µM]
CO[C@H]1COC(=O)[C@@H](Cc2ccccc2)NC(=O)[C@@H](C)COC(=O)C/C=C\[C@@H]1C -36.9% [at 11.4 µM]
C[C@H]1CC[C@H]2C(=O)N3[C@H](c4ccc(Br)cc4)[C@@H](C)CC[C@H]3C(=O)N2[C@@H]1c1ccc(Br)cc1 -43.1% [at 11.4 µM]
C[C@@H](c1ccccc1)N1C(=O)[C@H]2[C@H]3[C@H](O)[C@H](O)C/C(=N/OCc4ccccc4)[C@H]3CC[C@@H]2C1=O -40.9% [at 11.4 µM]
CO[C@H]1COC(=O)[C@@H](C)COC(=O)[C@@H](COCc2ccccc2)NC(=O)C/C=C\[C@H]1C -40.1% [at 11.4 µM]
O=C1[C@H]2[C@H]3[C@H](O)[C@H](O)C/C(=N/OC[C@@H](O)COCc4ccco4)[C@H]3CC[C@@H]2C(=O)N1c1cccc(Oc2ccccc2)c1 -40.2% [at 11.4 µM]
CO/N=C1/c2cc(OC)ccc2O[C@@H](c2cccc(OC)c2)[C@H]1O -52.8% [at 11.4 µM]
CO[C@H]1COC(=O)[C@@H](C)COC(=O)[C@@H](Cc2ccccc2)NC(=O)C/C=C\[C@H]1C -36.8% [at 11.4 µM]
CO[C@@H]1COC(=O)[C@H](COCc2ccccc2)NC(=O)C/C=C\[C@@H](C)[C@H](OC)COC(=O)[C@@H](C)NC(=O)C/C=C\[C@H]1C -36.6% [at 11.4 µM]
CO[C@H]1COC(=O)[C@H](C)COC(=O)C/C=C\[C@@H](C)[C@H](OC)COC(=O)C/C=C\[C@@H]1C -51.9% [at 11.4 µM]
COC(=O)[C@@H]1CC[C@H](C)[C@@H](c2ccc(C)cc2)N1C(=O)c1ccc(/C=N\O[C@@H](C)CN2CCCCc3nc(C)c(C)cc32)cc1 -36.1% [at 11.4 µM]
CC(=O)O[C@H]1C2=CO[C@H](C)[C@H]3[C@H]4C5=C([C@H](O)[C@H]6O[C@@H]6C5=O)[C@H](O[C@H]4C)[C@@]23C(=O)[C@H]2O[C@@H]21 -42.7% [at 11.4 µM]
COc1ccc(COC(=O)N/N=C2/C[C@@H](O)[C@@H](O)[C@@H]3[C@@H]4C(=O)N([C@@H](C)c5ccccc5)C(=O)[C@H]4CC[C@@H]23)cc1 -39.8% [at 11.4 µM]
C/C(CCN1CCc2nc(-c3ccccc3)c(-c3ccccc3)cc2C1)=N\OC[C@@H](O)[C@@H]1O[C@@H]2OC(C)(C)O[C@@H]2[C@H]1O -41.3% [at 11.4 µM]
CC(C)=CCC/C(C)=C/CO/N=C1/C[C@@H](O)[C@@H](O)[C@@H]2[C@H]3C(=O)N(c4ccc(F)cc4F)C(=O)[C@@H]3CC[C@H]12 -35.2% [at 11.4 µM]
CCc1cc2c(nc1CC)CCN(CC/C(C)=N/OC[C@@H](C)[C@H](OCc1ccccc1)C(C)C)C2 -34.8% [at 11.4 µM]
O=C1[C@H]2[C@H]3[C@H](O)[C@H](O)C/C(=N/OC[C@@H](O)COCc4ccco4)[C@H]3CC[C@@H]2C(=O)N1Cc1ccccc1 -57.9% [at 11.4 µM]
CC(=O)OC[C@@H]1O[C@@H](O/N=C2/C[C@@H](O)[C@@H](O)[C@@H]3[C@@H]4C(=O)N(Cc5ccc6c(c5)OCO6)C(=O)[C@H]4CC[C@@H]23)[C@H](OC(C)=O)[C@H](OC(C)=O)[C@@H]1OC(C)=O -36.6% [at 11.4 µM]
COc1cccc([C@H](O)Cn2cc(-c3cccc(CON=C(C)C)c3)nn2)c1 -43.8% [at 11.4 µM]
CO[C@@H]1COC(=O)CC=C[C@@H](C)[C@@H]2C=C[C@H](O)[C@@H](COC(=O)C/C=C\[C@H]1C)O2 -43.1% [at 11.4 µM]
COC(=O)[C@@H]1CC[C@H](C)[C@@H](c2ccc(C)cc2)N1C(=O)c1ccc(/C=N\O[C@@H](C)CN2CCCc3nc(C)c(C)cc32)cc1 -48.9% [at 11.4 µM]
